Laboratory results published in the supplement of paper PMC7801607.

Tested on: Plasmodium falciparum NF54 stage IV/V gametocytes
Assay: % inhibition of gametocyte viability (ATP bioluminescence); higher = more inhibition
Details: 1 µM; 24 h
In short: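 In 96-well plates, compound at 1 or 5 µM was added to 30,000 density-gradient-enriched stage IV/V NF54 gametocytes per well and incubated for 24 h at 37 °C. ATP readout used the Promega BacTiter Glo bioluminescence system. Percent inhibition of gametocyte viability comes from a single run, normalised to control wells.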

SMILES | % inhibition of gametocyte viability
N#Cc1cc([N+](=O)[O-])ccc1Oc1ccccc1Cl | < 0%
O=c1nc(N2CCN(CC3CCCCC3)CC2)sc2c([N+](=O)[O-])cc(C(F)(F)F)cc12 | < 0%
[N-]=[N+]=N[C@H]1C[C@H](n2ccc(=O)[nH]c2=O)O[C@@H]1CO | 3%
Cc1onc(-c2ccccc2Cl)c1C(=O)N[C@@H]1C(=O)N2[C@@H]1SC(C)(C)[C@@H]2C(=O)O | < 0%
O=C(c1ccccc1)N1CCN(c2ccccc2NC(=O)C(Cl)(Cl)Cl)CC1 | < 0%
O=[N+]([O-])c1cn(Cc2nc(O)nc(O)c2Br)cn1 | 0.137%
CCc1nc2ccc(Cl)cn2c1C(=O)NCc1ccc(N2CCC(c3ccc(OC(F)(F)F)cc3)CC2)cc1 | < 0%
Cc1ccc(C)c(OCCCCCCN2C[C@H](O)[C@@H](O)[C@H](O)[C@H]2CO)c1 | 1.96%
COc1cc(Cc2cc(N)nc(N)n2)cc(OC)c1OC | < 0%
O=C(Cn1cnc2ccccc2c1=O)Nc1ccccc1 | 1.88%
CC[C@H](NC(=O)[C@H](C)NC)C(=O)N1C[C@@H](O)C[C@H]1Cc1c(-c2[nH]c3cc(F)ccc3c2C[C@@H]2C[C@H](O)CN2C(=O)[C@H](CC)NC(=O)[C@H](C)NC)[nH]c2cc(F)ccc12 | 28.6%
O=C(N[C@H](CCS)C(=O)N[C@H](Cc1ccccc1)C(=O)O)c1cc2ccccc2[nH]1 | < 0%
CCCCCCCc1[nH]c2ccccc2c(=O)c1O | < 0%
CN1CCN(Cc2ccc(-c3cnc4[nH]cc(-c5ccc6[nH]ccc6c5)c4c3)cc2)CC1 | 11%
CCc1oc2ccccc2c1C(=O)c1ccc(O)cc1 | < 0%
C=CCc1cc(Cc2cnc(N)nc2N)cc(OC)c1O | < 0%
CC1(C)C[C@H]1C(=O)N/C(=C\CCCCSC[C@@H](N)C(=O)O)C(=O)O | < 0%
CCCCc1ccc(S(=O)(=O)Nc2cc(C)on2)cc1 | 2.13%
O=c1ccc2ncc(=O)n3c2n1CC3CN1CCC(NCc2cc3c(cn2)OCCC3)CC1 (stereo unspecified) | 0.762%
C=C[C@]1(C)C[C@@H](OC(=O)CS[C@@H]2C[C@H]3CC[C@@H](C2)N3C)[C@]2(C)[C@H](C)CC[C@]3(CCC(=O)[C@H]32)[C@@H](C)[C@@H]1O | 1.57%
CN(C/C=C/C#CC(C)(C)C)Cc1cccc2ccccc12 | < 0%
O=C(O)CCNC(=O)c1ccccc1 | < 0%
Nc1nc(NC2Cc3ccc(F)cc3C2)nc(N2CCCCC2)n1 (stereo unspecified) | 5.3%

Same assay, conditions: 5 µM; 24 h

SMILES | % inhibition of gametocyte viability
C[C@@H](c1nc(-c2ccc(C#N)cc2)cs1)[C@](O)(Cn1cncn1)c1ccc(F)cc1F | < 0%
O=C(Nc1ccccc1)N(Cc1cc(Br)ccc1O)c1ccc(F)cc1 | < 0%
O=C(NC1CCCc2c1[nH]c1ccc(Cl)cc21)c1ccccn1 (stereo unspecified) | < 0%
O=C(CSc1nnc(Br)n1-c1ccc(C2CC2)c2ccccc12)Nc1ccc(C(=O)O)cc1Cl | < 0%
O=C(NN1C(=O)[C@@H]2C3C=CC([C@H]4C[C@@H]34)[C@@H]2C1=O)c1ccc(C(F)(F)F)cc1 | < 0%
CO[C@@]1(NC(=O)Cc2cccs2)C(=O)N2C(C(=O)O)=C(COC(N)=O)CS[C@@H]21 | < 0%
c1ccc(-c2nnc3c4ccccc4c(N4CCNCC4)nn23)cc1 | 0.889%
O=C(O)c1ccccc1Sc1ncnc2sc3c(c12)CCC3 | < 0%
CCNC(=O)Nc1cc2c(-c3ccnc(C)c3)ccc(CNC(=O)OC)c2cn1 | < 0%
COc1c(F)c(F)cc2c(=O)c(C(=O)O)cn(C3CC3)c12 | < 0%
COC1CC2CCC(C)C(O)(O2)C(=O)C(=O)N2CCCCC2C(=O)OC(C(C)CC2CCC(OCCO)C(OC)C2)CC(=O)C(C)/C=C(\C)C(O)C(OC)C(=O)C(C)CC(C)/C=C/C=C/C=C/1C (stereo unspecified) | 37.2%
O=C(Nc1nnc(-c2ccccc2)o1)c1ccc(F)cc1 | < 0%
O=C(O)C(Cc1c[nH]c2ccccc12)N1C(=O)c2ccccc2C1=O (stereo unspecified) | < 0%
O=C(NCc1ncc(C(F)(F)F)cc1Cl)c1c(Cl)cccc1Cl | < 0%
CC(C)(C)NC(=O)[C@@H]1C[C@@H]2CCCC[C@@H]2CN1C[C@@H](O)[C@H](Cc1ccccc1)NC(=O)[C@H](CC(N)=O)NC(=O)c1ccc2ccccc2n1 | < 0%
N#Cc1cc([N+](=O)[O-])ccc1Oc1ccccc1Cl | < 0%
O=c1nc(N2CCN(CC3CCCCC3)CC2)sc2c([N+](=O)[O-])cc(C(F)(F)F)cc12 | < 0%
[N-]=[N+]=N[C@H]1C[C@H](n2ccc(=O)[nH]c2=O)O[C@@H]1CO | < 0%
Cc1onc(-c2ccccc2Cl)c1C(=O)N[C@@H]1C(=O)N2[C@@H]1SC(C)(C)[C@@H]2C(=O)O | < 0%

SMILES | % inhibition of gametocyte viability
O=C(c1ccccc1)N1CCN(c2ccccc2NC(=O)C(Cl)(Cl)Cl)CC1 | < 0%
O=[N+]([O-])c1cn(Cc2nc(O)nc(O)c2Br)cn1 | < 0%
CCc1nc2ccc(Cl)cn2c1C(=O)NCc1ccc(N2CCC(c3ccc(OC(F)(F)F)cc3)CC2)cc1 | < 0%
Cc1ccc(C)c(OCCCCCCN2C[C@H](O)[C@@H](O)[C@H](O)[C@H]2CO)c1 | < 0%
COc1cc(Cc2cc(N)nc(N)n2)cc(OC)c1OC | < 0%
O=C(Cn1cnc2ccccc2c1=O)Nc1ccccc1 | < 0%
CC[C@H](NC(=O)[C@H](C)NC)C(=O)N1C[C@@H](O)C[C@H]1Cc1c(-c2[nH]c3cc(F)ccc3c2C[C@@H]2C[C@H](O)CN2C(=O)[C@H](CC)NC(=O)[C@H](C)NC)[nH]c2cc(F)ccc12 | 76.9%
O=C(N[C@H](CCS)C(=O)N[C@H](Cc1ccccc1)C(=O)O)c1cc2ccccc2[nH]1 | < 0%
CCCCCCCc1[nH]c2ccccc2c(=O)c1O | < 0%
CN1CCN(Cc2ccc(-c3cnc4[nH]cc(-c5ccc6[nH]ccc6c5)c4c3)cc2)CC1 | 65.5%
CCc1oc2ccccc2c1C(=O)c1ccc(O)cc1 | < 0%
C=CCc1cc(Cc2cnc(N)nc2N)cc(OC)c1O | < 0%
CC1(C)C[C@H]1C(=O)N/C(=C\CCCCSC[C@@H](N)C(=O)O)C(=O)O | < 0%
CCCCc1ccc(S(=O)(=O)Nc2cc(C)on2)cc1 | < 0%
O=c1ccc2ncc(=O)n3c2n1CC3CN1CCC(NCc2cc3c(cn2)OCCC3)CC1 (stereo unspecified) | < 0%
C=C[C@]1(C)C[C@@H](OC(=O)CS[C@@H]2C[C@H]3CC[C@@H](C2)N3C)[C@]2(C)[C@H](C)CC[C@]3(CCC(=O)[C@H]32)[C@@H](C)[C@@H]1O | 7.83%
CN(C/C=C/C#CC(C)(C)C)Cc1cccc2ccccc12 | < 0%
O=C(O)CCNC(=O)c1ccccc1 | < 0%
Nc1nc(NC2Cc3ccc(F)cc3C2)nc(N2CCCCC2)n1 (stereo unspecified) | < 0%
